Test results reported in PubChem BioAssay AID2451 (National Center for Advancing Translational Sciences (NCATS), 2010).
The campaign covered roughly 290,000 compounds. About 2,100 (0.72%) were called active. Not shown: some 4% with an inconclusive outcome. This is one part of a sample in which actives are shown more often than they occur. A number with no mark means an inactive call. The call rests on the fitted dose curve; in most records, active means well fitted inhibition curve with a large enough effect; inconclusive means small, poorly fitted or top-dose-only effect, or effect the other way; inactive means flat fitted curve, though single readings scatter.

Molecular target: Fructose-bisphosphate aldolase (Giardia intestinalis (strain ATCC 50803 / WB clone C6)) (UniProt A8B2U2)
Sequence (A8B2U2 whole entry, looked up): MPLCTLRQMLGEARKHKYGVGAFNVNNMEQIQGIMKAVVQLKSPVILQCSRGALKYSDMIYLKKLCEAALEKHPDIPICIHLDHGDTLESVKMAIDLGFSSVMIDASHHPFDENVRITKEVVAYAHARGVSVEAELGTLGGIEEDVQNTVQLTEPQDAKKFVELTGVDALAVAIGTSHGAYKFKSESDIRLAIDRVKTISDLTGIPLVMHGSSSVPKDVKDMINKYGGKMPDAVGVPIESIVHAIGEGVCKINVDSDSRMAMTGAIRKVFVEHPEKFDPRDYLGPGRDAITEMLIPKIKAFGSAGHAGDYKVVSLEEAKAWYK
Assay: qHTS Assay for Inhibitors of Fructose-1,6-bisphosphate Aldolase from Giardia Lamblia; further: nearly all actives have a fitted effect of over 55% in size
Conditions: purified Giardia FBPA; series mostly up to 59.6 µM; activity, negative = inhibition: at the top concentration
Excerpt: Assay Provider: Osnat Herzberg, University of Maryland
The objective of this project is to obtain compounds that inhibit Giardia lamblia growth. G. lamblia is a human pathogen which afflicts impoverished nations; it is the most common cause of outbreaks of diarrhea in the United States. During the course of our study of potential drug targets in Giardia, we have identified the Class II (Zn2+ functions in electrophilic catalysis) fructose-1,6-bisphosphate aldolase (FBPA) as an excellent candidate for drug targeting. FBPA is a key glycolytic pathway enzyme, essential for G. lamblia survival. The human FBPA belongs to the Class I aldolases, which have a different substrate binding site structure and a radically different catalytic mechanism (employing a lysine-Schiff base intermediate). Therefore, affinity-based or mechanism-based inhibitors of the Giardia FBPA are expected not to interfere with the catalytic function of the human FBPA.
A glyceraldehyde-3-phosphate dehydrogenase/triose phosphate isomerase/NAD/arsenate coupled assay was adapted to the 1536-well HTP format for use in the primary screen. This was done by coupling it to a diaphorase/resazurin/resorufin reaction that can be monitored by fluorescence (excitation, 544 nm; emission, 590 nm). Compounds identified in this screen will be further evaluated by coupling the glycerol-3-phosphate/triose phosphate isomerase/NADH assay to a phenazine methosulfate/tetranitroblue tetrazolium color reaction. False positives due to the dehydrogenases and diaphorase inhibition will be eliminated, and selectivity assay will triage inhibitors of mammalian triose phosphate isomerase and the Class I FBPA. G. lamblia FBPA inhibitors identified by the in vitro analyses will be examined for growth inhibition of Giardia trophozoites, and for cytotoxicity in human cells.
Step,Parameter,Value,Description
1,Enzyme reagent,2 uL,40 nM FBPA
2,Compound,23 nL,3.68 nM-57.5 uM final concentration
3,Time,10 min,RT Incubation
4,Substrate/detection Reagent,2 uL,Substrate + enzyme coupling system + AmpLite Red kit
5,Time,20 min,RT Incubation
6,Detector,525 nm/598 nm (Fluorescence),ViewLux Fluorescence Read (Read 1)
1,Medium-binding black solid-bottom Kalypsys plates. FRD or Kalypsys dispenser, 2 uL of FBPA enzyme. Bottle kept at 4C.
2,Compound Library (10 mM ,1:5 dilution). Pin-transferred for a [final] range of 3.68 nM-57.5 uM.
4,FRD or Kalypsys dispenser, 2 uL of reaction mixture. Bottle kept at 4C and covered in foil to protect from light.
6,ViewLux Protocol 1194; Excitation filter wheel A (525/20 Pol; BODIPY TMR FP), Emission filter wheel B (598/25 S; BODIPY TMR FP S).
Keywords: Fructose-bisphosphate aldolase, FBPA , Giardia lamblia , Giardia, HTS, Inhibitors
On the % scale 0 is the no-effect control and ±100 the full control effect; potency means the concentration at half of the fitted maximal effect.

Row | Compound | activity, negative = inhibition [%] | Potency
1 | COc1ccc(-n2ncc3c(SCC(=O)NNC(C)=O)ncnc32)cc1 | 13.2 | 
2 | COc1ccc(Nc2ncnc3ccc(Br)cc23)c(OC)c1 | 11.8 | 
3 | O=c1o[nH]c(-c2ccccc2)c1N=Nc1c(F)cccc1Cl | -7.28 | 
4 | Cc1cc(C)nc(N/N=C/c2c(C)oc3ccccc23)n1 | -26.2 | 
5 | CCN1C(=S)N[C@@H](c2cccc(C(F)(F)F)c2)C(C(=O)OC)=C1C | -1.9 | 
6 | COCCN(CCOC)C(=S)Nc1ccccc1Cl | 3.46 | 
7 | CN(C)C(=O)CSc1n[nH]c(-c2ccco2)n1 |  | 15.8 µM (active)
8 | N#Cc1ccc(C2N=C(c3ccccc3)NO2)cc1 (stereo unspecified) | -0.519 | 
9 | CN1CCN(Cc2ccc(OC(F)(F)F)cc2)CC1 | -8.47 | 
10 | Cc1ccc(-c2nc3ccccc3[nH]c2=O)cc1 | 3.98 | 
11 | COc1ccc(C(=O)Nc2ccc(C3(C#N)CCCC3)cc2)cc1OC | -4.77 | 
12 | O=c1c(O)c(Br)ccc2c(Br)c(O)c(O)c(O)c12 |  | 11.2 µM (active)
13 | Cc1ccccc1-n1nc(C)c2c1N=C1C(Cl)=CC(Cl)=CN1C2c1ccc(C(=O)O)cc1 (stereo unspecified) |  | 12.6 µM (active)
14 | O=C(c1n[nH]c2c1CCC2)N1CCCC(Nc2cccc(F)c2)C1 (stereo unspecified) | -1.71 | 
15 | O=[N+]([O-])c1ccc2c(c1)Nc1nc3ccccc3nc1N2 | 18.9 | 
16 | Cc1cccc(C)c1OCCN1CCOCC1 |  | 15.8 µM (active)
17 | COc1ccc(CCNCc2c(-c3ccccc3)n(C)c3ccccc23)cc1 | -29.6 | 
18 | Cc1cnc(NC(=O)c2ccccn2)s1 |  | 7.92 µM (active)
19 | COC(=O)[C@@H]1C[C@@]2(O)[C@H](O)[C@H](O)[C@H](O)C[C@H]2N1CC1CCCCC1 | -3.43 | 

Row | Compound | activity, negative = inhibition [%] | Potency
20 | COc1ccc(C2CC(c3ccc([N+](=O)[O-])cc3)=NN2C(C)=O)cc1 (stereo unspecified) | 4.54 | 
21 | CCS(=O)(=O)C1=NSC2=NC(=O)/C(=C\c3ccc(OS(=O)(=O)c4ccccc4)cc3)C(=N)N21 | -0.451 | 
22 | CCc1cccc(NC(=S)N(CCN(C)C)C2CCN(C(C)C)CC2)c1 | -10.9 | 
23 | Cc1cc2[nH]ncc2cc1NC(=S)NC(=O)c1ccccc1 | -10.8 | 
24 | CCCCC1(C(=O)OCC)NC(c2ccc(O)cc2)C2C(=O)N(c3ccccc3)C(=O)C21 (stereo unspecified) | 7.01 | 
25 | Cc1cnc(NC(=O)CSc2c(Cl)cccc2Cl)s1 | 0.395 | 
26 | Cc1nnc(N/N=C/c2ccccn2)[nH]c1=O |  | 1.99 µM (active)
27 | Cc1cccc(NC(=S)N2CCC(c3nc4ccccc4s3)CC2)c1 | -0.249 | 
28 | CC(C)(C)c1ccc(CN2C(=O)c3ccccc3S2(=O)=O)cc1 | -19.5 | 
29 | CCOC(=O)c1cc2cc3ccccc3cc2oc1=O | 7.13 | 
30 | CN(C)c1ccc(NC(=O)CSc2n[nH]c(-c3ccco3)n2)cc1 | -5.76 | 
31 | O=C(CN1CCCCCC1)Nc1c(Cl)cc(Cl)cc1Cl | 5.6 | 
32 | COc1ccc(-c2csc(Nc3ccccn3)n2)cc1 | -13.5 | 
33 | O=[N+]([O-])c1ccc(Sc2n[nH]c(-c3ccco3)n2)nc1 | -26.1 | 
34 | CN(C)CCN(C(=O)C1=COCCO1)c1nc2ccc(Cl)cc2s1 | -10.9 | 
35 | Cc1ccccc1-n1nc(C)c2cc(C(=O)NC3CC3)sc21 | 0.949 | 
36 | O=[N+]([O-])c1cc([N+](=O)[O-])c2cccnc2c1O |  | 15.8 µM (active)
37 | Cc1ccccc1N1CCN(CCCN2C(=O)C3CCCCN3C2=O)CC1 (stereo unspecified) | -15.4 | 
38 | COc1ccc(N=Nc2c(-c3ccc(OC)cc3)[nH]oc2=O)cc1 |  | 12.6 µM (active)

Row | Compound | activity, negative = inhibition [%] | Potency
39 | CC(=O)N1CCC(C(=O)OCc2ccc(Cl)cc2)(c2ccccc2)CC1 | -0.423 | 
40 | Cc1ccc(SCC(CC(C)C)N2CCN(CCc3ccccc3)CCC2=O)cc1 (stereo unspecified) | 0.403 | 
41 | Cc1noc(C)c1CCC(=O)N1CCCC(CO)(Cc2ccccc2)C1 (stereo unspecified) | -4.45 | 
42 | COc1ccc(-c2cn[nH]c2-c2ccc(OC)cc2)cc1 | -0.709 | 
43 | O=C(Cc1c[nH]c2ccccc12)OCCOC(=O)Cc1c[nH]c2ccccc12 | -8.65 | 
44 | Cc1nnc(N/N=C/c2cccs2)[nH]c1=O | -7.41 | 
45 | O=C(O)CCCn1cc(NC(=O)COc2cccc(Cl)c2)cn1 | -8.97 | 
46 | O=C(Nc1ccc(N2CCOCC2)c(Cl)c1)c1ccc(S(=O)(=O)N2CCOCC2)cc1 | -6.37 | 
47 | Cc1csc(NC(=O)CN2CCCCCC2)n1 |  | 22.3 µM (active)
48 | O=C1c2ccccc2C(=O)N1CCOc1ccc(F)cc1 | 1.01 | 
49 | CCOC(OCC)c1ccc(/C=C\c2nccc(N)n2)cc1 | -5.31 | 
50 | CCOc1ccccc1NC(=O)C1CCCN(S(=O)(=O)c2ccccc2)C1 (stereo unspecified) | -3.85 | 
51 | CCNC(=S)N(CCN(CC)CC)Cc1cc2cc3c(cc2[nH]c1=O)OCCO3 | 0.97 | 
52 | COCCN(C(=S)Nc1ccccc1OC)C1CCN(C(C)C)CC1 |  | 15.8 µM (active)
53 | COc1ccc(C2=NN(C(=O)c3ccccc3C(=O)O)C(c3ccccc3O)C2)cc1 (stereo unspecified) | 12.5 | 
54 | CCc1nn(CCCC(=O)NCc2ccc(C)cc2)c(=O)c2cc3occc3n12 | 4.23 | 
55 | CCCOc1ccc(-c2c(C(=O)N/N=C/c3ccco3)nnn2-c2nonc2N)cc1 | 7.42 | 
56 | CC(C)Nc1ccc(-n2nc3ccccc3[n+]2[O-])cc1 | -3.63 | 
